Assay outcomes (PubChem BioAssay)
This is a sample that favours compounds with a hit; in the whole collection about 3.6% have one here.
mHTT-CaM PPI inh – mutant huntingtin-calmodulin interaction inhibitors – biochemical, AlphaScreen, primary screen | P42858 | AlphaScreen His-mHTT/GST-CaM binding, luminescence | inhibition, % at 15 µM | 190,000 compounds, 3.6% hits | AID 1671202, 2021
Pf apPOL block – Pf-apPOL inhibitors, biochemical, fluorescence. Recombinant Pf-apPOL, molecular beacon fluorescence, 1.5 h. AID 1794808, 2022. inhibition, % at 10 µM. 210,000 compounds, 0.25% hits. Plasmodium falciparum apicoplast DNA polymerase (apPOL)
Large screens that a line does not name were inactive. No stated cut-off is given here; in the data, active means inhibition above about 50%; inactive means the rest.

COc1cc(NS(=O)(=O)c2ccc(NC(=O)c3cccc(C)c3)cc2)nc(OC)n1	none
COc1ccc(NC(=O)C2CC2)c2ncccc12	none
CCCCN(C)C(=O)c1ccc(-c2ccc3c(c2)OCO3)s1	none
Cc1nnc(N2C(=O)C(O)=C(C(=O)c3ccco3)C2c2ccccc2F)s1 (configuration not stated)	mHTT-CaM PPI inh 56.6
O=C1/C(=C/C2CCCO2)CC/C1=C\C1CCCO1 (configuration not stated)	mHTT-CaM PPI inh 67.8 (no result: Pf apPOL block)
CC1=NN(C(=O)c2ccc(Cl)cc2)C(O)(C(F)(F)F)C1 (configuration not stated)	none
Cc1[nH]c2ccccc2c1SCCNC(=O)c1c(F)cccc1F	none
CCn1c(C2CCN(S(=O)(=O)c3ccc(F)cc3F)C2)nc2cccnc21 (configuration not stated)	none
C=C1CCN([C@@H](CC(C)C)C(=O)NCc2ccc(Cl)cc2)S(=O)(=O)c2ccccc21	mHTT-CaM PPI inh 70.4
CCc1ccc(NS(=O)(=O)c2ccc(OC)cc2)cc1	none
CC(C)c1ccc(OCC(=O)Nc2c(C(N)=O)oc3ccccc23)cc1	none
COc1ccc(C(=O)Oc2cc(C)[nH]c(=O)c2[N+](=O)[O-])cc1OC	mHTT-CaM PPI inh 86
CN(C)c1ccc(C2CC(c3ccccc3)=NN2C(=O)c2ccc(F)cc2)cc1 (configuration not stated)	none
Brc1cccc(C2C=C(c3cccs3)Nc3ncnn32)c1 (configuration not stated)	Pf apPOL block 65
O=C(Nc1ccc(Cl)c(Cl)c1)c1ccc(F)c(S(=O)(=O)NCCc2ccccc2)c1	mHTT-CaM PPI inh 71
COc1ccc(NC(=O)N2CCc3[nH]cnc3C2c2ccccn2)cc1OC (configuration not stated)	mHTT-CaM PPI inh 90.9
COc1ccc(N=C2NC(=O)S/C2=C\c2ccc(N(C)C)cc2)cc1	none
O=C(C1CCCCC1)N1C[C@@H](n2cc(-c3ccc(F)cc3)nn2)[C@H](O)C[C@@H]1c1ccccc1	none
Cc1ccc(/C=C/NC(=O)c2ccco2)cc1C	mHTT-CaM PPI inh 77
O=C(Nc1nc(-c2ccco2)cs1)c1ccc(-n2cccn2)nn1	mHTT-CaM PPI inh 56
COc1ccccc1N1CCN(CCC(=O)NN)CC1	none
Cc1ccc(C(=O)CC(=O)c2ccccc2O)cc1	none
Cc1ccc(C)c(N2CCN(C(=O)C3CCC3)CC2)c1	none
CCCCN(CC)S(=O)(=O)c1ccc(C(=O)Nc2nnc(-c3ccccc3OC)o2)cc1	mHTT-CaM PPI inh 52
CC(=O)NCc1csc(C2CCN(C(=O)c3ccc(F)c(Cl)c3)CC2)n1	none
CCOc1cccc2cc(C(=O)Nc3nnc(-c4ccno4)o3)oc12	Pf apPOL block 79
CCC(C)Nc1nc(-c2ccc(OC)c(OC)c2)nc2ccccc12 (configuration not stated)	none
CSc1ccc(CNC(=O)C2CCN(c3cncnc3N3CCCCC3)CC2)cc1	none
Cc1cc(OCCNCCO)cc(C)c1Cl	none
COc1cc(NC(=O)CSc2nnc(-c3ccco3)c(-c3ccco3)n2)cc(OC)c1	mHTT-CaM PPI inh 97
COc1ccc(Br)cc1CN(CCc1ccc2c(c1)OCO2)Cc1cccnc1	mHTT-CaM PPI inh 57.0
Clc1ccc(-c2csc(Nc3ccccc3)n2)cc1	none (no result: mHTT-CaM PPI inh)
COc1ccc(OC)c(CCNC(=O)C2=C(C)C(=O)OC23CCCCC3)c1	none
O=C(Nc1nnc(-c2ccco2)o1)c1cnccn1	none
O=S1(=O)c2ccc(N3CCCC3)cc2Oc2ccccc2CN1Cc1cn(Cc2ccc(Cl)cc2)nn1	none
S=C(NC1c2ccccc2Oc2ccccc21)c1ccccc1	none (no result: Pf apPOL block)
Cc1ccc(O)c(C(=O)CC(=O)c2cccc(F)c2)c1	none
C=CCn1c(=N)c(C(=O)NCc2cccnc2)cc2c(=O)n3ccccc3nc21	none
O=C(Nc1ccc(Nc2ccccc2)cc1)c1ccccc1I	mHTT-CaM PPI inh 70
Cc1ccc(C(=O)ON=C2C=CC(=NOC(=O)c3ccccc3Br)C=C2)cc1	none
CSc1c(C#N)c(N)nn1C	none (no result: mHTT-CaM PPI inh)
COc1ccc(C2CC(c3ccc(OC)cc3OC)n3nnnc3N2)cc1 (configuration not stated)	none
CC(C)(C)C(=O)Nc1ccc2oc(-c3ccccc3)cc(=O)c2c1	none
Cc1ccc(C)c(NCc2ccncc2)c1	none
COc1ccccc1C(=O)N1CCN(C(=O)C(c2ccccc2)c2ccccc2)CC1	none
COc1ccc(N=Cc2[nH]c3ccc(Br)c(Cl)c3c2O)cc1	none
CSc1nnc2c(n1)OC(c1ccncc1)Nc1ccc(Br)cc1-2 (configuration not stated)	mHTT-CaM PPI inh 54.0
Cc1ccccc1Cn1nc(C)c(NC(=O)c2noc3c2CCCC3)c1C	none
CNc1cc(Nc2ccccc2)c2c3c(onc13)-c1ccccc1C2=O	mHTT-CaM PPI inh 98.0
O=C1Nc2ccc(Br)cc2/C1=C/c1ccccc1	none
COCCCn1c(=N)c(C(=O)NCc2cccnc2)cc2c(=O)n3ccccc3nc21	none
Cc1cc(NS(=O)(=O)c2ccc(N/C=C/C(=O)c3cccs3)cc2)nc(C)n1	none
Cc1ccc2c(c1)/C(=c1\sc3n(c1=O)CN(c1cccc(Br)c1)CN=3)C(=O)N2	none
O=c1[nH]c2ccc(Cl)cc2c(-c2ccccc2)c1Sc1ncn[nH]1	none
CCOc1cc(CN2CCN(c3cccc(C)c3C)CC2)ccc1O	none
Clc1ccccc1C1Cn2cnc(-c3nc(-c4ccccn4)no3)c2CO1 (configuration not stated)	mHTT-CaM PPI inh 100
O=C(NC(=O)c1csnn1)Nc1ncccn1	none (no result: mHTT-CaM PPI inh)
COc1ccc(CNc2cc(-n3nc(C)cc3C)ncn2)cc1	none
CCOc1ccc(-n2c(SC(CC)C(=O)NCCOC)nc3n[nH]c(C)c3c2=N)cc1 (configuration not stated)	none
O=CN1CCn2c3c(c(=O)c4cc(C5CCCCC5)ccc42)CCC31 (configuration not stated)	mHTT-CaM PPI inh 82
CCCCCCNC(=O)NCC12CC3CC(CC(C3)C1)C2	none
Cn1cccc1Cc1nnc(SCC(=O)Nc2nccs2)n1-c1ccc(F)cc1	none
O=C(C[C@H]1C(=O)N(c2ccc(Br)cc2)C[C@@H]1Cc1ccccc1)Nc1ccccc1	mHTT-CaM PPI inh 51
O=C(NCC(c1cccs1)S(=O)(=O)c1ccccc1)Oc1ccccc1 (configuration not stated)	none
O=C(NCc1cnccn1)c1ccc(N2CCNC(c3ccccc3)C2)nc1 (configuration not stated)	none
Cc1nc2c(C(=O)NCCN(C)C)c[nH]n2c(=O)c1Cc1ccccc1F	none
Cc1ccc(NC(=O)C2CC(=O)N(CCc3c[nH]c4ccc(Cl)cc34)C2)cc1 (configuration not stated)	mHTT-CaM PPI inh 62
N#CC1=C(N)N(c2ccccc2)C2=C(C(=O)CCC2)C1c1ccsc1 (configuration not stated)	none
